Screens as filed in PubChem.
Compounds with a hit are over-represented: about 7.3% of the library has one in this group of screens.
HCMV inh: human cytomegalovirus inhibition | activity change, negative = inhibition, % at 57.5 µM | AID 1259415 | 410,000 tested, 4.5% active | HFF cells, HCMV-luciferase reporter, 72 h; stronger effect = lower value; in the data active means activity change below about -60%; inconclusive means no clear call, values can overlap the other calls; inactive means above about -39%
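Human foreskin fibroblasts infected with luciferase-reporter HCMV at MOI 1 PFU/cell, compounds at two doses. Luciferase measured 72 h post infection; normalized to buffer-only basal and Salinomycin (10uM) controls.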
FMDV inh: foot and mouth disease virus antiviral activity; 410,000 tested, 1.2% active; Potency, µM (doses to about 57.9 µM), for the others: at the highest dose activity change, negative = inhibition, actives largely listed as inhibitors; AID 1159524; FMDV antiviral cell-based qHTS; calls by dose curve; tested in HEK293T cells; further: read-out not given here; potency means the concentration at half of the fitted maximal effect; nearly all actives have a fitted effect of over 45% in size
HCV inhibitor: blocks hepatitis C virus | Huh7.5.1 HCVcc-Cre infection, luciferase reporter, 44 h | Potency, µM (top dose mostly 41.8 µM), without a hit: at the top dose activity change, negative = inhibition, hits mostly inhibitors | 340,000 tested, 3.4% active | AID 651820; active means well fitted inhibition curve with a large enough effect; inconclusive means small, poorly fitted or top-dose-only effect, or another doubt; inactive means no such curve, though single readings can be large or run the other way; further: potency means the concentration at half of the fitted maximal effect
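Antiviral activity was scored by luciferase reporter output from cells infected with HCVcc-Cre (~0.5 moi) in presence of compound, 44 h infection period, cells seeded 1,000/well 4 h prior.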
VACV Venus inh: inhibitors of vaccinia virus (Venus reporter) | Vaccinia virus Venus reporter expression, fluorescence | Potency, µM (series often up to 36.5 µM), without a hit: at the highest dose activity change, negative = inhibition, most hits filed as inhibitors | 330,000 tested, 0.46% active | AID 720580; calls by dose curve; tested in A549 cells; further: potency means the concentration at half of the fitted maximal effect; nearly all actives have a fitted effect of over 30% in size
Vaccinia mCherry: inhibitors of vaccinia virus infection (mCherry reporter signal); 310,000 tested, 0.63% active; Vaccinia virus mCherry reporter infection, fluorescence; Potency, µM (series often up to 36.5 µM), inactives show at the highest dose activity change, negative = inhibition, actives largely listed as inhibitors; calls by dose curve; tested in A549 cells; further: potency means the concentration at half of the fitted maximal effect; nearly all actives have a fitted effect of over 35% in size
Numbers without * were called inactive; ! = not confirmed by another sample. On the % scale 0 is the no-effect control and ±100 the full control effect.

Screening CCc1nnc(NC(=O)c2nc(S(=O)(=O)Cc3ccccc3)ncc2Cl)s1 returned HCMV inh -101.0*, FMDV inh -68.7%, HCV inhibitor inconclusive, VACV Venus inh -5.8% and Vaccinia mCherry inactive.
`CC(=O)c1c(C)[nH]c(C(=O)Nc2cccc(S(=O)(=O)N3CCCCC3)c2)c1C` gave HCMV inh -1.4, FMDV inh -2.8% and HCV inhibitor 12.6µM*.
Screening CCOc1ccc(CN2CCc3nc(N4CCN(c5ccccn5)CC4)ncc3C2)cc1OC returned HCMV inh inconclusive, FMDV inh 12.6µM*, VACV Venus inh inconclusive and Vaccinia mCherry inconclusive.
`COc1ccccc1NC(=O)CSCC(=O)N1c2ccccc2CCc2ccccc21` gave HCMV inh -27.7, FMDV inh -23.8%, HCV inhibitor 25.1µM*, VACV Venus inh inconclusive and Vaccinia mCherry -30.2%.
`COc1ccc(-c2noc(N3CCC(C(=O)Nc4ccccc4F)CC3)n2)cc1` gave HCMV inh -12.2, FMDV inh inconclusive, HCV inhibitor -0.6%, VACV Venus inh -28.8% and Vaccinia mCherry inactive.
`COc1ccc(/C=C/C(=O)N2CCCc3ccccc32)c(OC)c1` gave HCMV inh 48.9, FMDV inh -19.5%, HCV inhibitor -29.9%, VACV Venus inh -15.2% and Vaccinia mCherry -6.0%.
For CC(C)c1ccc(CCNC(=O)CSC(=S)N2CCCC2)cc1 the results were HCMV inh 7.7, FMDV inh -19.6%, HCV inhibitor 10.6%, VACV Venus inh -13.9% and Vaccinia mCherry -11.1%.
For O=C(Cn1cc(SCc2ccc(Cl)cc2)c2ccccc21)N1CCCC1 the results were HCMV inh 41.7, FMDV inh 1.8%, VACV Venus inh -17.9% and Vaccinia mCherry -11.4%.
`O=[N+]([O-])c1cccc(COc2ccc(CN3CCCCC3)cc2)c1` gave HCMV inh -5.1, FMDV inh 17.6%, HCV inhibitor -29.3%, VACV Venus inh -12.9% and Vaccinia mCherry -12.6%.
CCCNC(=O)c1cc(Cl)c(NC(=O)C2=C(C)OCCS2)cc1OC was read as HCMV inh -35.1, FMDV inh -1.3% and HCV inhibitor inconclusive.
For COc1cccc(CN(C)C(=O)c2cccc(S(=O)(=O)N3CCN(c4ccccc4)CC3)c2)c1 the results were HCMV inh -28.5, FMDV inh inconclusive, VACV Venus inh inconclusive and Vaccinia mCherry -26.3%.
`COc1ccc(S(=O)(=O)Nc2cc(C)c(O)c(S(=O)(=O)c3ccccc3)c2)cc1` gave HCMV inh -3.8, FMDV inh 55.0% and HCV inhibitor 5.9%.
CCOC(=O)[C@H]1[C@H]2COc3ccc(Cl)cc3[C@@H]2N2C(=O)CN(Cc3ccc(Cl)cc3)C(=O)[C@@]12C was read as HCMV inh -99.4*, FMDV inh inconclusive, HCV inhibitor -1.5%, VACV Venus inh -23.2% and Vaccinia mCherry -10.4%.
COc1ccc(CNCCc2c(C)[nH]c3ccc(OC(F)(F)F)cc23)c(OC)c1 was read as HCMV inh -66.2*, FMDV inh -12.2%, HCV inhibitor 17.8µM*, VACV Venus inh -20.7% and Vaccinia mCherry inconclusive.
`CCCCCn1c(CN2CCN(c3ccc(OC)cc3)CC2)nc2c1c(=O)[nH]c(=O)n2C` gave HCMV inh -3.6, FMDV inh 0.0%, VACV Venus inh -0.3% and Vaccinia mCherry -15.9%.
`O=C(Nc1cccnc1)c1ccc(CN2CCc3ccccc3C2)cc1` gave HCMV inh -35.3, FMDV inh inconclusive and HCV inhibitor 4.47µM*.
For CCN(CC)C(=O)CSc1nc2ccccc2c(=O)n1CC the results were HCMV inh -26.0, FMDV inh 0.0%, HCV inhibitor -7.1% and VACV Venus inh -13.6%.
`CC(=O)[C@@]1(O)C(C)CC2C3C=C(C)C4=Cc5c(cnn5-c5ccccc5)C[C@]4(C)C3C(O)C[C@@]21C` (some centres not stated) gave HCMV inh inconclusive, FMDV inh -18.2%, HCV inhibitor 7.08µM*, VACV Venus inh inconclusive and Vaccinia mCherry -24.7%.
Screening COc1ccc(/C=C/C(=O)c2ccc3c(c2)OCO3)cc1OC returned HCMV inh inconclusive, FMDV inh 23.9%, HCV inhibitor 3.7%, VACV Venus inh -9.9% and Vaccinia mCherry -12.1%.
